# The panel holds about 79,000 compounds, 15% with a hit somewhere; the sample as a whole holds those more often. Activity calls are given as the source filed them. Cut-off read from the data, not from the text of the source: active = growth inhibition above about 70%; inactive = the rest.
# Experiment: NCI Yeast Anticancer Drug Screen. Data for the rad52 strain (AID 147);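 note: 0% = growth of vehicle-treated control cultures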
# Conditions: S. cerevisiae rad52 mutant growth inhibition; at 1.2 µM; hits give high values
# Outline: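 Yeast strain carrying a DNA damage repair alteration was exposed to test compounds. Growth inhibition was measured relative to vehicle-treated controls.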
row,SMILES,growth inhibition
1,O=CC=C(c1ccccc1)c1ccccc1,-2% (inactive)
2,FC(F)(F)c1nc2nc(Cl)c(Cl)nc2n1CCCN1CCOCC1,2% (inactive)
3,BrCC[P+](c1ccccc1)(c1ccccc1)c1ccccc1,-39% (inactive)
4,N#CSc1ccc(S(N)(=O)=O)cc1,-51% (inactive)
5,O=[N+]([O-])c1ccc2nc3ccccc3cc2c1,3% (inactive)
6,O=C(NC(Nc1ccc(F)c(Cl)c1)(C(F)(F)F)C(F)(F)F)C(C(F)(F)F)C(F)(F)F,-2% (inactive)
7,O=C(/C=C\c1ccc(Cl)cc1Cl)c1cccs1,-2% (inactive)
8,O=C(NCCCCNCCCNC(=O)c1cc(-c2ccccc2)nc2ccccc12)c1cc(-c2ccccc2)nc2ccccc12,-1% (inactive)
9,NC(=NCc1ccccc1)N/N=C\c1ccnc2ccccc12,0% (inactive)
10,CCCCN(CCCC)CCSc1ccc(Cl)cc1,-6% (inactive)
11,COc1cc(C2C3=C(COC3=O)Oc3cc4c(cc32)OCO4)ccc1O (centres undefined),-1% (inactive)
12,C#CCCCc1ccccc1,-67% (inactive)
13,CCc1ccc(NS(=O)(=O)c2ccccc2)c([N+](=O)[O-])c1,2% (inactive)
14,COc1ccc(C2c3cc4c(cc3OC(C)(O)C2C)OCO4)c(OC)c1 (centres undefined),-1% (inactive)
15,COC(=O)c1ccc(CCC2=CC(=O)C(Br)=CC2=O)cc1,17% (inactive)
16,NNC(=O)CCc1ccc2ccc3ccccc3c2c1,-1% (inactive)
17,Cn1c2ccccc2c(=O)c2cc(NC(=O)CCCCC(=O)Nc3ccc4c(c3)c(=O)c3ccccc3n4C)ccc21,0% (inactive)
18,CC(CC(C)(C)[N+](C)(C)C)[N+](C)(C)C (centres undefined),13% (inactive)
19,CC1CCN(CCC(=O)c2ccc(Cl)cc2)CC1,4% (inactive)
20,CCCCCCCCCCCCCCC(C(=O)[O-])[n+]1ccccc1 (centres undefined),2% (inactive)

row,SMILES,growth inhibition
1,CNC1C(OC2C(OC3C(O)C(O)C(N=C(N)N)C(O)C3N=C(N)N)OC(C)C2(O)CO)OC(CO)C(O)C1O (centres undefined),-3% (inactive)
2,O=C(O)c1ccccc1-c1ccccc1C(=O)Nc1ccc2c(c1)Cc1ccccc1-2,2% (inactive)
3,O=[N+]([O-])c1cccc2nc3ccccc3c(NCCCN3CCOCC3)c12,95% (active)
4,C=CC(C)(O)CCC1C(=C)C(O)CC2C(C)(C)CCCC12C (centres undefined),27% (inactive)
5,CN1c2ccc(Cl)cc2C(=O)NC1c1ccc([N+](=O)[O-])s1 (centres undefined),27% (inactive)
6,[O-][n+]1c2ccc(O)cc2nc2ccc(Br)cc21,1% (inactive)
7,O=C1c2ccccc2-c2nc3ccccc3nc21,-27% (inactive)
8,CCCCN1C(=O)N(c2ccc(OCC)cc2)C2N(CCCC)C1C(C)(C)C2(C)C (centres undefined),-6% (inactive)
9,CO[C@H]1C[C@](C)(O)Cc2cc3c(c(O)c21)C(=O)c1c(O)cc2c(c1C3=O)O[C@@H]1O[C@@]2(C)[C@H](O)[C@@H](N(C)C)[C@@H]1O,-22% (inactive)
10,COc1cc2c(cc1[N+](=O)[O-])C(=O)C(Br)(Br)CCC2,39% (inactive)
11,O=C1OC(CCl)CN1/N=C/c1ccc([N+](=O)[O-])o1 (centres undefined),-36% (inactive)
12,CN(C)CCOc1ccc2c(c1)C/C(=C/c1ncc([N+](=O)[O-])n1C)C2=O,50% (inactive)
13,CCCCCCCCCCCCCCCCCCN(C)CC(COP(=O)([O-])OCC[N+](C)(C)C)OC (centres undefined),-14% (inactive)
14,CC(C)c1ccccc1NC(=O)/C(Cl)=C(\Cl)C(=O)O,0% (inactive)
15,O=[N+]([O-])C(=C(Sc1ccccc1)Sc1ccccc1)C(Cl)=C(Cl)Cl,14% (inactive)
16,C(=C\c1ccccc1)/COc1ccccc1C(N1CCOCC1)n1nc2ccccc2n1 (centres undefined),3% (inactive)
17,O=C1C(Nc2ccccc2)=C(Oc2ccccc2)C(=O)c2ccccc21,-3% (inactive)
18,CCN(CC)CCN1C(=O)c2cccc3cc(OC)cc(c23)C1=O,8% (inactive)
19,CN(C)Cc1cc(N=Nc2ccc(Cl)cc2)cc(CN(C)C)c1O,8% (inactive)
